The source made the active and inactive calls.
Tests used:
[1] = binders of probe aFSTL3 on microarray, primary screen, stem cell growth factor project, biochemical, small-molecule microarray, fluorescence 635/667 (AID 1064); conditions: higher = more signal;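 further: measures binding of the biotinylated anti-FSTL3 antibody to printed compounds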
[2] = binders from COS7 lysate, DM2A8 probe, primary screen, torsin A project, cell lysate, small-molecule microarray, fluorescence 635/667 (AID 1065); conditions: higher = more signal, COS7 lysate expressing mutant human TOR1A
[3] = binders of probe aFGF2 on microarray, primary screen, stem cell growth factor project, biochemical, small-molecule microarray, fluorescence 635/667 (AID 1067); conditions: higher = more signal;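 further: measures binding of biotinylated aFGF2 protein to printed compounds on slides; z-score merges feature fluorescence and signal-to-noise across triplicate slides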
[4] = binders of probe aFGF10 on microarray, primary screen, stem cell growth factor project, biochemical, small-molecule microarray, fluorescence 635/667 (AID 1071); conditions: higher = more signal;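 further: score merges 667 nm spot intensity and signal to noise from triplicate slides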
[5] = biological target: Neurogenic locus notch homolog protein 2 (Homo sapiens) (UniProt Q04721); test: Notch2 binders on small-molecule microarrays, primary screen, biochemical, small-molecule microarray, 635 nm fluorescence, stem cell growth factors (AID 1073); conditions: Notch2 binding, higher = more signal
Sequence of Neurogenic locus notch homolog protein 2 (Homo sapiens) (Q04721 whole entry, looked up, canonical isoform): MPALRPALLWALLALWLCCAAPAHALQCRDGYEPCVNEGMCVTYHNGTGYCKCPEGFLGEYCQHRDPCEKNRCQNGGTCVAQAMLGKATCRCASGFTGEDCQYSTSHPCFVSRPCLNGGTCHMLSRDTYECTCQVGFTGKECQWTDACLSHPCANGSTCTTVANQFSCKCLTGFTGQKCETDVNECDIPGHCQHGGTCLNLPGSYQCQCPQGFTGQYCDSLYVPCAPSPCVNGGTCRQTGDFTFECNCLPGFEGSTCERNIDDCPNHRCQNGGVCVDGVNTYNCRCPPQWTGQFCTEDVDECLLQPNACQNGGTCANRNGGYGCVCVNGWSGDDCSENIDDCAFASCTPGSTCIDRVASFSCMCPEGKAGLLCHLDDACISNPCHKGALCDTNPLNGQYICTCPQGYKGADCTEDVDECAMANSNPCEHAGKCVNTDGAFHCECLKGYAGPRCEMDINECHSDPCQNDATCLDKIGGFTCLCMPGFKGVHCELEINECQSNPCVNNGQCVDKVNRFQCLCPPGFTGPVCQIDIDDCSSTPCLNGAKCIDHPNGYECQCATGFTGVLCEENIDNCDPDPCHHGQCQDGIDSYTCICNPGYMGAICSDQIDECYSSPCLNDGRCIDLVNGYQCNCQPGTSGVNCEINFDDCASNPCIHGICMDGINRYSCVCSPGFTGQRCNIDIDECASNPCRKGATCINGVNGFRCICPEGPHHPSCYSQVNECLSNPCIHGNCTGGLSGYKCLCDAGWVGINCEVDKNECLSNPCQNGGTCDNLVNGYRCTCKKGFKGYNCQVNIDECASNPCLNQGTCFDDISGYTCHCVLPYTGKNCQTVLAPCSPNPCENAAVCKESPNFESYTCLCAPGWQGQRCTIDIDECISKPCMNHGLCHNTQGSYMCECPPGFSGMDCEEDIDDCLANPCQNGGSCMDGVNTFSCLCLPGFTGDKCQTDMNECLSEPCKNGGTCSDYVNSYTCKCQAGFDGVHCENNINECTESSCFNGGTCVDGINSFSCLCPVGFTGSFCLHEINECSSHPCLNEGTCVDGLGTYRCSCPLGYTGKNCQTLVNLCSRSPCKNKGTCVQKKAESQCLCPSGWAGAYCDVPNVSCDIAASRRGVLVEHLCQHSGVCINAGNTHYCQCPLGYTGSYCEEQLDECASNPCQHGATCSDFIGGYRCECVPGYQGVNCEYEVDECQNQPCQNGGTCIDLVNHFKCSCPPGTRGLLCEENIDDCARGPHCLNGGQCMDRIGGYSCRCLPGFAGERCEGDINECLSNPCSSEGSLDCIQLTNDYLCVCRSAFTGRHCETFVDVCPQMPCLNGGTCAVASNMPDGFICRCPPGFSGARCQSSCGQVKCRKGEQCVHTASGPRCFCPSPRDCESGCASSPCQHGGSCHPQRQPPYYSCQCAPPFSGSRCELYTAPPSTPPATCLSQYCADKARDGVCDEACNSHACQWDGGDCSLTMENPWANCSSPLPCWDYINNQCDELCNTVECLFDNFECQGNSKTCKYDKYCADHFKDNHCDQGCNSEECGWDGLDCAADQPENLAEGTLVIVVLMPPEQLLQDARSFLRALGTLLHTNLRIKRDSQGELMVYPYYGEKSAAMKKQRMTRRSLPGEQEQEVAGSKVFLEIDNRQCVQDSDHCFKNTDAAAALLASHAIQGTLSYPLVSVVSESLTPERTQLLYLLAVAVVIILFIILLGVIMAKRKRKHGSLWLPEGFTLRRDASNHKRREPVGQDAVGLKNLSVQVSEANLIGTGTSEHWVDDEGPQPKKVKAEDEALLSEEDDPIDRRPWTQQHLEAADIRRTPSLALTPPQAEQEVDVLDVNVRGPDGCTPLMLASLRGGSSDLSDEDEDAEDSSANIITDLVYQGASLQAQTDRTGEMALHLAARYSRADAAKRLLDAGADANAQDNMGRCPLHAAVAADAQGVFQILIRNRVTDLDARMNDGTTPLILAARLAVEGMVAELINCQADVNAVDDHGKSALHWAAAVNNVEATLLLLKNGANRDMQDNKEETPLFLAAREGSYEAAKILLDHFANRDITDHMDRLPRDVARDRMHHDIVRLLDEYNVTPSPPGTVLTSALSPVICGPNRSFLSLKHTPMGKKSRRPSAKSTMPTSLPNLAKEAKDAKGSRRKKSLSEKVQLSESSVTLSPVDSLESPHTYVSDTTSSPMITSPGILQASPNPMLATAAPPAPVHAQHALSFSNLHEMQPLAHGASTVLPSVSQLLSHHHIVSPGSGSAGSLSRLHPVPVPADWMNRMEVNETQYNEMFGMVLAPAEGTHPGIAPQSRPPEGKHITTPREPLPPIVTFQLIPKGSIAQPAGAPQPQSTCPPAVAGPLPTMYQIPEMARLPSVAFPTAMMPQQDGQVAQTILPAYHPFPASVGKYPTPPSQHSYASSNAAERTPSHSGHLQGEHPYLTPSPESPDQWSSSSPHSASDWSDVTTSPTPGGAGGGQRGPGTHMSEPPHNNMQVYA

[6] = biological target: Pro-neuregulin-1, membrane-bound isoform (Homo sapiens) (UniProt Q02297); test: NRG1 binders on small-molecule microarrays, primary screen, psychiatric disease protein project, biochemical, small-molecule microarray, fluorescence 635/667 (AID 1075); conditions: NRG1 binding, 635 nm fluorescence, higher = more signal;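 further: score combines 667 nm spot fluorescence with signal to noise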
Sequence of Pro-neuregulin-1, membrane-bound isoform (Homo sapiens) (Q02297 whole entry, looked up, the tested form may be a part, canonical isoform): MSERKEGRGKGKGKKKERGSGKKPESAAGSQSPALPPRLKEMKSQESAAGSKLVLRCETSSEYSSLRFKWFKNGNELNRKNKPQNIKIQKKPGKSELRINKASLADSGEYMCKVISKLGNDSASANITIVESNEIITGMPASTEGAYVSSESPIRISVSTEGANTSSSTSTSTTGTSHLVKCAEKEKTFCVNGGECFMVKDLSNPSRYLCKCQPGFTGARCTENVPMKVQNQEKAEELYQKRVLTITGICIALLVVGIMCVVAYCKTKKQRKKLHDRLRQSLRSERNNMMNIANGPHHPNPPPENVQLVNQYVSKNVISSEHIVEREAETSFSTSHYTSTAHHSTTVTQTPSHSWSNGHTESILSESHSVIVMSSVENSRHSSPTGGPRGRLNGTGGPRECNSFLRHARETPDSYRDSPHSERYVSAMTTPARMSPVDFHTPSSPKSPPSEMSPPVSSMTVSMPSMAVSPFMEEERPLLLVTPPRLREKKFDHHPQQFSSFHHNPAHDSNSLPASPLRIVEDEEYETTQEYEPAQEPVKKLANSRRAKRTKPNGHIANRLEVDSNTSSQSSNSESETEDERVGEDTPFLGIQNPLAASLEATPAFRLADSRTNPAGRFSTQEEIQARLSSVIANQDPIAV

[7] = system: Neuregulin-1 EGF-like domain; test: binders of neuregulin-1 EGF-like domain, primary screen, biochemical, small-molecule microarray, 635 nm fluorescence (AID 1081); conditions: small-molecule microarray binding, higher = more signal;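 further: binding of the protein to compounds printed on small-molecule microarray slides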
[8] = FRG1 promoter luciferase signal modulators, primary screen, FRG1 inhibition for FSHD, cell-based, C2C12 myotubes, firefly/Renilla luciferase, luminescence (AID 1084); conditions: higher = more signal, called active from +8 up or from −8 down
[9] = binders of probe aFST on microarray, primary screen, stem cell growth factor project, biochemical, small-molecule microarray, fluorescence 635/667 (AID 1086); conditions: higher = more signal;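 further: score merges 667 nm fluorescence with signal-to-noise of each printed compound spot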
[10] = binders of probe aHhip on microarray, primary screen, stem cell growth factor project, biochemical, small-molecule microarray, fluorescence 635/667 (AID 1087); conditions: higher = more signal;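 further: score merges spot fluorescence at 667nm with spot signal to noise ratio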

| Structure (SMILES) | composite z-score [1] | composite z-score [2] | composite z-score [3] | composite z-score [4] | composite z-score [5] | composite z-score [6] | composite z-score [7] | z-score [8] | composite z-score [9] | composite z-score [10] |
| --- | --- | --- | --- | --- | --- | --- | --- | --- | --- | --- |
| COC(=O)[C@@]1(Cc2ccccc2)[C@H]2c3cc(C(=O)N4CCCC4)n(Cc4ccccc4)c3C[C@H]2CN1C(=O)c1ccccc1 | 0.425 | -0.463 | 0.113 | 0.742 | 1.69 | 1.6 | 1.01 | -1.15 (inactive) | 1.54 | -0.135 |
| COc1ccc(C#Cc2ccc3c(c2)[C@]2(C(=O)N3)[C@H](c3ccc(OCCO)cc3)N3[C@H](c4ccccc4)[C@H](c4ccccc4)OC(=O)[C@H]3[C@@H]2C(=O)N2CCN(c3ncccn3)CC2)cc1 | -0.176 | 0.07 | -0.093 | 0.344 | 1.2 | -0.132 | 0.135 | 0.781 (inactive) | -0.0006 | -0.318 |
| COc1cccc(C)c1NC(=O)O[C@H]1[C@H](OC(=O)Nc2ccccc2)[C@H](OC(=O)Nc2ccccc2)[C@@H](OC)O[C@@H]1CO | -0.306 | 0.559 | -0.0216 | 0.401 | 1.16 | 1.64 | 1.22 | 1.59 (inactive) | 0.319 | -0.0994 |
| C=CCC(OC(C)=O)[C@@H]1[C@@H](N(Cc2cc3ccccc3o2)C(=O)Cc2ccc(OC)cc2)c2cc(OCCCO)ccc2N1C(=O)c1ccc(-c2ccccc2)cc1 (stereo not given in full) | 0.378 | 0.459 | -0.0601 | -0.204 | -0.4 | -0.294 | -0.529 | -0.199 (inactive) | 0.182 | 0.251 |
| OCCCC1=CC(c2cccs2)N(Cc2cccc(OC(F)(F)F)c2)CC1 (stereo not given) | -0.24 | -0.487 | -0.11 | -0.331 | -0.763 | -0.222 | 0.44 | 0.67 (inactive) | -0.941 | 0.0401 |
| COCC(=C=CC[C@@H](O)c1ccccc1OCCO)C[C@@H](O)COCc1ccccc1 | 0.181 | 1.12 | -0.0267 | 1.06 | -0.258 | 1.68 | 1.01 | -1.11 (inactive) | 0.463 | 0.891 |
| COCCOC(=O)N1C(=O)[C@@]2(c3cc(C#CCNC(N)=O)ccc31)[C@H](c1ccc(OCCO)cc1)N1[C@H](c3ccccc3)[C@H](c3ccccc3)OC(=O)[C@H]1[C@@H]2C(=O)N1CCN(c2ncccn2)CC1 | 0.496 | 0.287 | -0.0478 | 0.748 | 1.04 | 0.37 | 0.482 | -0.0699 (inactive) | 0.974 | -0.173 |
| COCCCNC(=O)[C@@]1(Cc2ccccc2N=[N+]=[N-])N=C(c2ccc(OCCCO)cc2)O[C@H]1c1ccccc1CN=[N+]=[N-] | 0.377 | 0.556 | 0.185 | 1.07 | 1.47 | 1.78 | 1.26 | -0.344 (inactive) | 0.893 | -0.192 |
| COC(=O)[C@@]1(Cc2ccc(OC)cc2)[C@H]2c3cc(C(=O)N4CCCC4)n(CCF)c3C[C@H]2CN1C(=O)c1ccccc1 | 3.09 | -0.334 | 0.972 | 1.44 | 1.66 | 2.27 | 1.43 | 1.37 (inactive) | 3.23 | 3 |
| NC(=O)NCC#Cc1ccc2c(c1)[C@]1(C(=O)N2)[C@H](c2ccc(OCCO)cc2)N2[C@H](c3ccccc3)[C@H](c3ccccc3)OC(=O)[C@H]2[C@@H]1C(=O)N1CCN(c2ncccn2)CC1 | -0.584 | 0.936 | -0.0767 | 0.766 | 0.0776 | 0.29 | -0.178 | 0.565 (inactive) | -0.194 | -0.0564 |
| CCOC(=O)C1=CC[C@@H](c2cccc(Br)c2)N(S(=O)(=O)c2ccc(C)cc2)[C@H]1c1ccc([N+](=O)[O-])cc1 | -0.508 | 2.18 | -0.0535 | 0.928 | 1.52 | 0.674 | 1.11 | -1.74 (inactive) | 0.339 | 0.305 |
| NC(=O)NCC#Cc1ccc2c(c1)[C@]1(C(=O)N2)[C@H](c2ccc(OCCO)cc2)N2[C@H](c3ccccc3)[C@H](c3ccccc3)OC(=O)[C@H]2[C@@H]1C(=O)N1CCCCCCC1 | 3.57 | 0.48 | 0.943 | 1.2 | 1.53 | 1.74 | 0.955 | -0.154 (inactive) | 3.04 | 3.79 |
| COCCOC(=O)N1C(=O)[C@@]2(c3cc(C#CCC(C(=O)OC)C(=O)OC)ccc31)[C@H](c1ccc(OCCO)cc1)N1[C@H](c3ccccc3)[C@H](c3ccccc3)OC(=O)[C@H]1[C@@H]2C(N)=O | -0.564 | -0.461 | -0.116 | 0.245 | 1.15 | 0.928 | 1.22 | -0.441 (inactive) | 0.78 | 0.35 |
| CN(C)C(=O)[C@@]1(CCC(=O)OC(C)(C)C)COC(c2ccc(OCCCO)cc2)=N1 | 0.0486 | 0.0295 | -0.0598 | 0.448 | 0.675 | 1.8 | 1.41 | -0.977 (inactive) | 0.267 | -0.189 |
| O=C1O[C@@H](c2ccccc2)[C@@H](c2ccccc2)N2[C@@H](c3ccc(O)cc3)[C@]3(C(=O)Nc4ccc(C#CC5=CCCCC5)cc43)[C@@H](C(=O)Nc3nc4ccccc4s3)[C@H]12 | -0.371 | 0.449 | -0.0455 | 1.27 | 1.5 | 1.34 | 1.18 | -0.453 (inactive) | 0.647 | -0.171 |
| O=C1O[C@H](c2ccccc2)[C@H](c2ccccc2)N2[C@H]1[C@@H](C(=O)N1CCCCCCC1)[C@]1(C(=O)Nc3ccc(C#CCCO)cc31)[C@H]2c1ccc(OCCO)cc1 | 3.51 | 2.79 | 0.972 | 1.49 | 1.76 | 2.84 | 1.35 | -0.409 (inactive) | 3.33 | 2.53 |
| COC(=O)C(CC#Cc1ccc2c(c1)[C@]1(C(=O)N2)[C@H](c2ccc(O)cc2)N2[C@H](c3ccccc3)[C@H](c3ccccc3)OC(=O)[C@H]2[C@@H]1C(N)=O)C(=O)OC | 0.659 | -0.392 | -0.168 | -1.89 | -1.06 | -0.605 | -0.777 | -0.719 (inactive) | -0.611 | -0.245 |
| O=C(O)[C@]1(CCS(=O)(=O)c2ccccc2)N=C(c2ccc(OCCCO)cc2)O[C@@H]1c1ccccc1 | 1.19 | -0.106 | 0.115 | -0.0267 | 0.506 | 1.13 | 1.05 | 0.694 (inactive) | 0.914 | 0.744 |
| COCCCNC(=O)[C@@H]1c2ccccc2C(=O)N(Cc2cc(F)cc(C(F)(F)F)c2)[C@H]1c1ccc(CO)cc1 | 0.211 | -0.303 | -0.233 | -0.535 | -0.984 | -0.676 | 0.716 | 0.154 (inactive) | -0.395 | -0.134 |
| CCCCCCC#C[Si](O[C@H](c1ccccc1)c1cn(Cc2cccc(Cl)c2)nn1)(C(C)C)C(C)C | -0.194 | 0.485 | -0.161 | 0.238 | 0.631 | 0.485 | 0.382 | -0.891 (inactive) | -0.0431 | -0.0994 |
| O=C1C2C=CC(C(O)c3ccc(Br)cc3)N(Nc3ccccc3)C2C(=O)N1c1ccccc1 (stereo not given) | 0.385 | 0.227 | 0.191 | 0.82 | 1.41 | 1.86 | 1.09 | -2.33 (inactive) | -0.194 | -0.0645 |
| CC(C)CNC(=O)[C@@]1(C)c2ccccc2C(=O)N(Cc2ccccc2)[C@H]1c1ccc(CO)cc1 | 1.69 | -1.04 | -0.206 | -1.42 | -0.762 | 0.839 | 0.614 | -1.26 (inactive) | 0.267 | -0.164 |
| Cc1cc(C)c(C(O)C2C=CC3C(=O)N(c4ccccc4)C(=O)C3N2Nc2ccc([N+](=O)[O-])cc2)c(C)c1 (stereo not given) | 0.0096 | 0.129 | 0.0748 | 0.453 | 1.68 | 1.9 | 1.36 | -0.625 (inactive) | 1.51 | -0.223 |
| COC(=O)[C@@]1(Cc2ccccc2N=[N+]=[N-])N=C(c2ccc(OCCCO)cc2)O[C@H]1c1ccccc1 | 0.135 | 0.748 | 0.0904 | 0.264 | 0.287 | 1.5 | 1.16 | -2.33 (inactive) | 0.0635 | -0.0994 |
| CC(C)CNC(=O)[C@@]1(c2ccc([N+](=O)[O-])cc2)CC(=O)N(C(C)C)[C@@H]1c1ccc(CO)cc1 | 0.722 | -0.187 | -0.137 | -0.138 | -0.205 | 1.95 | 0.55 | -0.696 (inactive) | -0.761 | -0.0252 |
| COC(=O)C(CC#Cc1ccc2c(c1)[C@]1(C(=O)N2)[C@H](c2ccccc2OCCO)N2[C@H](c3ccccc3)[C@H](c3ccccc3)OC(=O)[C@H]2[C@@H]1C(=O)Nc1nc2ccccc2s1)C(=O)OC | -0.214 | 0.675 | 0.0563 | 0.605 | 1.05 | 1.47 | 1.26 | 1.94 (inactive) | 0.446 | 0.0329 |
| CN(C)C(=O)[C@@]1(Cc2ccccc2N=[N+]=[N-])N=C(c2ccc(OCCCO)cc2)O[C@H]1c1ccccc1N=[N+]=[N-] | 0.982 | 1.2 | 0.125 | 0.765 | 1.51 | 1.46 | 0.73 | -0.325 (inactive) | 1.53 | 0.28 |
| CC(C)(C)OC(=O)CC[C@@]1(C(=O)N2CCCCC2)N=C(c2ccc(OCCCO)cc2)O[C@@H]1c1ccccc1CN=[N+]=[N-] | 0.165 | 0.159 | 0.103 | 0.355 | 1.65 | 1.98 | 1.22 | -1.98 (inactive) | 1.63 | 0.0854 |
| C=CC[C@]1(C(=O)N2CCOCC2)N=C(c2ccc(OCCCO)cc2)O[C@H]1c1ccccc1CN=[N+]=[N-] | -0.0635 | 1.3 | 0.103 | 1.04 | 1.54 | 1.77 | 1.3 | -1.34 (inactive) | 1.99 | 0.28 |
